# From the supplement of paper PMC3334620
# In all, about 33,000 sequences were measured (“E-score (-0.5 to 0.5)”: median about -0.012, highest 2% from about 0.29 on). The sample as a whole holds a higher share of the highest values than the screen did.
# Target: T1, Ybr033w (UniProt P38073)
# T1 sequence: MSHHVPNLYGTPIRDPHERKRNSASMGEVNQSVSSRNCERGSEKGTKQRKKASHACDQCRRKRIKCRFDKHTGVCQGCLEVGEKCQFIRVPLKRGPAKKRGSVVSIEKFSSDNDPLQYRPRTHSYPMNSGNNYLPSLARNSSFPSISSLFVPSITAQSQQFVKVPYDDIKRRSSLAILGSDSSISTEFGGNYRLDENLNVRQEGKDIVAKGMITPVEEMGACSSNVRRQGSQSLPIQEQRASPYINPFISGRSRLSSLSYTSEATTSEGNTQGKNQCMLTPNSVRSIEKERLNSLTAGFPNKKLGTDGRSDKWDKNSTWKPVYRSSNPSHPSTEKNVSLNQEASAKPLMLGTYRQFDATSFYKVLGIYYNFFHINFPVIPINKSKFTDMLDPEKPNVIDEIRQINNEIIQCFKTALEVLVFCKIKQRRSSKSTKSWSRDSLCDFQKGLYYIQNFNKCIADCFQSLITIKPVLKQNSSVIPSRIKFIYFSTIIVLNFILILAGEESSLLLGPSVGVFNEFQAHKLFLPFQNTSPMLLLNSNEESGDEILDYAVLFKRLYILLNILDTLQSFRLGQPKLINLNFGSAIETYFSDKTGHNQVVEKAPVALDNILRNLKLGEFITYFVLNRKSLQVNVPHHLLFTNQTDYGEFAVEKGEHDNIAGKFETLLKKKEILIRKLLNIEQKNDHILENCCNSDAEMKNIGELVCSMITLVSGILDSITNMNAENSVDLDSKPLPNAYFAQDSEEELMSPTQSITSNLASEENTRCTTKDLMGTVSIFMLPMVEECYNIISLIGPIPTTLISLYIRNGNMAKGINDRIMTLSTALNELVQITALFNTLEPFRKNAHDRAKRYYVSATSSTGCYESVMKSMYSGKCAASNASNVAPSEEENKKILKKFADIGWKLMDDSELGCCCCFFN
# Assay: PBM E-score (8-mer binding enrichment) (E-score (-0.5 to 0.5)); higher = stronger / more preferred TF binding
# Conditions: protein concentration: 200 nM; construct: GST-full length
# Method in brief: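 The E-score, a modified Wilcoxon-Mann-Whitney statistic, was computed by the Universal PBM Analysis Suite for every ungapped eight-base word pooled with its reverse complement. Scans behind it were normalised with masliner after bound GST-tagged yeast transcription factors were detected with fluorescent anti-GST. The proteins, at about 100-200 nM, had been applied to universal all-10-mer Agilent arrays made double-stranded by primer extension.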
row,Sequence,PBM E-score
1,CTTACTTA,0.0259
2,CAATTATC,0.365
3,ATTTGTTC,0.44
4,ATGGAAAG,0.122
5,GCTGCCCA,-0.153
6,AGTAGTTA,0.0431
7,AAATAATG,0.227
8,ATGATTTA,0.253
9,TACACTAA,0.0217
10,GACAGAGA,-0.066
11,AACTGAGA,0.0375
12,AACCAGCC,-0.0273
13,CCCGAGGC,-0.329
14,ATAATATG,0.273
15,AAATTCAA,0.288
16,AAAAAGTA,0.283
17,ATCTACTA,0.324
18,CAGCCTAG,0.0256
19,GGATCAAA,0.367
20,CAATAGTA,0.168
21,AGTTCTTA,0.171
22,TATATTGA,0.275
23,TATGGCAA,-0.151
24,CGATAAAA,0.14
25,CTTTGGTC,0.0811

row,Sequence,PBM E-score
1,TCAATTAA,0.252
2,CGGGGCAC,-0.319
3,ATTGATGG,0.213
4,CCGGATAG,0.0368
5,GATATTGA,0.177
6,ATCAGAAA,0.044
7,CATTGTTC,0.31
8,AAGATTAA,0.289
9,GCCTTTCC,-0.254
10,CCAATTAA,0.215
11,GTCTATCA,0.0657
12,AGCACACA,-0.0313
13,AAATTCAG,0.204
14,ATTACAGA,0.141
15,GTGTAAAC,-0.00524
16,ACGGATTA,0.233
17,TCCGGAAA,0.298
18,GATTAAGC,0.104
19,AAGAAGAA,0.185
20,TACTCACA,0.158
21,CTTCTCCA,-0.214
22,AGATAATG,0.181
23,GACCTATA,0.189
24,CTTGTGCC,-0.354
25,TCCCTAAA,0.0945

row,Sequence,PBM E-score
1,CCTTTGCA,0.0151
2,GAAAATGA,0.085
3,CCCAGTAC,-0.0948
4,ATCCTGGC,-0.0209
5,CGTAATTA,0.29
6,AATTTCTC,0.299
7,AGGTTGAG,-0.167
8,ACAAAAGT,0.0857
9,ACCTCAGG,-0.12
10,AATAATAC,0.245
11,AGCTGGTA,-0.142
12,AGAGCGTC,-0.081
13,GAGACACC,-0.216
14,TATTGTGA,0.105
15,GTTGGCGA,-0.0105
16,AGTCCTTA,-0.049
17,ATTTTTTC,0.316
18,ATTTAGTA,0.376
19,GACTTATA,0.293
20,AATAAATG,0.194
21,ATTACTCC,0.23
22,AGAACGTA,0.0159
23,CCGGGCGA,-0.226
24,AGCGCATC,0.0587
25,ATCTACTG,0.143

row,Sequence,PBM E-score
1,TAAGGTCA,0.028
2,AGGACAAC,0.0906
3,ATTTTCTC,0.201
4,ACCAATAA,0.107
5,AACTTGAC,-0.0113
6,ATAAGGAC,-0.0427
7,ACTGCGAA,-0.0623
8,ACAATCCG,0.0606
9,CGTATTTC,0.0631
10,ATATAATA,0.34
11,CCACGCTC,-0.126
12,AATAGTGT,0.289
13,ACAATTCG,0.0965
14,GTAATTAC,0.218
15,CATATACC,-0.165
16,TCGGATAA,0.335
17,AATTAATG,0.273
18,GATTATAA,0.172
19,CCGCCTGA,-0.172
20,AGCTGCCA,-0.135
21,TAGTTGAA,0.307
22,GCTACGCC,-0.239
23,CCTGCCAG,-0.2
24,AACTAATC,0.192
25,TAAAATCA,0.274

row,Sequence,PBM E-score
1,CAAATCCA,0.0838
2,CATTAACA,0.139
3,TCTAATAA,0.291
4,CATTCTGC,0.09
5,GATATTAA,0.251
6,CATTTCCG,0.12
7,CAGCAAAC,-0.0765
8,GGAAAACA,0.17
9,CGATTATC,0.07
10,CGATATTC,0.123
11,TAATATAA,0.379
12,CCTAACGA,-0.0133
13,GAGCCCTA,-0.201
14,CGAGTGCC,-0.198
15,CAAAAATA,0.316
16,GCGCGATA,0.181
17,AATCAATC,0.0849
18,ATCTTCAG,0.185
19,AACTTATA,0.353
20,TTACCTAA,0.156
21,AATTAACA,0.295
22,ATTGTGGA,0.153
23,GTGCGACA,-0.235
24,CAAAGCTC,-0.212
25,CCGGATAC,-0.0612

row,Sequence,PBM E-score
1,ATTAATGG,0.289
2,CCCGCCTC,-0.17
3,GTTCGGAA,0.316
4,CGGAAGAC,0.00735
5,TGACCACA,0.0413
6,GTGGTAGA,-0.158
7,AAGTATAA,0.152
8,TAATAGTA,0.297
9,TCATAACA,0.23
10,ATTTCTTA,0.195
11,GCGCTCTA,-0.159
12,GGGATTAA,0.411
13,GTTAAGGA,0.121
14,CAGGTCGA,0.141
15,CTATAATA,0.156
16,AGTAACTG,0.0214
17,CCTCCAGG,-0.322
18,GGTAATAA,0.228
19,GGGAAATA,0.137
20,CGACAAAC,0.0224
21,CGTTATTC,0.175
22,CGAAGCGA,-0.0591
23,ACTTACTC,0.0333
24,AAAAGCCA,0.3
25,CAAATACC,0.112

row,Sequence,PBM E-score
1,AATGGTCA,0.205
2,ATACTTTG,0.297
3,AAATATAC,0.312
4,CCGAAGTC,-0.0348
5,AGTAGTTG,0.176
6,CATAACGG,0.0155
7,TGGATTAA,0.38
8,AATTCCCA,0.171
9,CGAGGGAA,-0.0841
10,ACTAAATC,0.278
11,AATTTAGT,0.241
12,CTGGAAAG,-0.189
13,AGCCTATA,0.0186
14,CTGGCAGA,-0.00651
15,GATTATCA,0.19
16,AAAATATG,0.299
17,AGGATAAG,-0.0801
18,CAGGTAGA,-0.138
19,ACATAAGC,0.0339
20,AAGTTTAG,0.128
21,TCTGCGCA,0.0104
22,AACAACTT,0.291
